Test results taken from PubChem BioAssay (NCI).
About 79,000 compounds went through this panel and 15% of them were active in at least one assay; those are over-represented in the sample as a whole. Activity calls are given as the source filed them. Rule as the data show it: active = growth inhibition above about 70%; inactive = the rest.

Assays:
[1] = NCI Yeast Anticancer Drug Screen. Data for the rad52 strain (AID 147);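 also: 0% = growth of vehicle-treated control cultures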; conditions: S. cerevisiae rad52 mutant growth inhibition, hits give high values
How it was run: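 Inhibition of yeast growth, referenced to vehicle controls, was the measured output for a strain with defective DNA damage repair.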

[2] = NCI Yeast Anticancer Drug Screen. Data for the wt1 strain (AID 149);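 also: 0% = growth of vehicle-treated wt1 cultures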; conditions: S. cerevisiae wt1 strain (SPY 50644) growth inhibition, hits give high values
How it was run: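 Compounds are added to wt1 yeast cultures. Growth is then measured. Inhibition is expressed relative to vehicle-treated controls.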

[3] = NCI Yeast Anticancer Drug Screen. Data for the rad50EPP+ strain (AID 151);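 also: 0% = growth of vehicle-treated control cultures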; conditions: S. cerevisiae rad50 mutant strain, hits give high values
How it was run: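 Genetically defined yeast (rad50EPP+, DNA damage repair alteration) is grown with compound, and inhibition of growth is expressed relative to vehicle-treated controls.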

[4] = NCI Yeast Anticancer Drug Screen. Data for the mgt1 strain (AID 153); conditions: S. cerevisiae mgt1 mutant growth inhibition, hits give high values
How it was run: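 In the mgt1 strain, test compounds were added and growth inhibition was determined relative to vehicle-treated controls.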

[5] = NCI Yeast Anticancer Drug Screen. Data for the rad50 strain (AID 155);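 also: 0% = growth of vehicle-only cultures of the same strain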; conditions: S. cerevisiae rad50 strain growth inhibition, hits give high values
How it was run: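 Inhibition values express reduced yeast growth in compound-treated cultures relative to vehicle-treated controls.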

[6] = NCI Yeast Anticancer Drug Screen. Data for the mec2-1 strain (AID 157); conditions: S. cerevisiae mec2-1 strain, hits give high values
How it was run: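 Each compound was tested on mec2-1 yeast, a strain altered in DNA damage repair or cell cycle control. Growth inhibition is reported relative to vehicle.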

[7] = NCI Yeast Anticancer Drug Screen. Data for the rad14 strain (AID 159);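 also: 0% = growth of vehicle-treated control cultures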; conditions: S. cerevisiae rad14 strain growth inhibition, hits give high values
How it was run: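 A mutant yeast strain defective in DNA damage repair is treated with compound; inhibition of its growth is scored against untreated, vehicle-exposed cultures.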

[8] = NCI Yeast Anticancer Drug Screen. Data for the sgs1 mgt1 strain (AID 161);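 also: 0% = growth of cultures given vehicle only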; conditions: S. cerevisiae sgs1 mgt1 strain, hits give high values
How it was run: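 Inhibition of yeast growth, normalised to vehicle-treated controls, is reported for a strain bearing genetic alterations in DNA damage repair.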

[9] = NCI Yeast Anticancer Drug Screen. Data for the CLN2oe strain (AID 163);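 also: 0% = growth of vehicle-only control cultures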; conditions: S. cerevisiae CLN2oe strain, hits give high values
How it was run: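 First, the altered yeast strain was treated with each compound; second, its growth was measured; finally, inhibition was derived by comparison with vehicle controls.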

[10] = NCI Yeast Anticancer Drug Screen. Data for the cln2 rad14 strain (AID 165);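 also: 0% = growth equal to vehicle treated cultures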; conditions: S. cerevisiae cln2 rad14 strain, hits give high values
How it was run: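 Test compounds were added to cln2 rad14 yeast cultures; inhibition of growth was then determined by comparison with vehicle treatment.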

[11] = NCI Yeast Anticancer Drug Screen. Data for the bub3 strain (AID 167); conditions: S. cerevisiae bub3 mutant strain, hits give high values
How it was run: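 Steps: expose the mutant yeast strain to compound; grow alongside vehicle-treated cultures; measure growth; express inhibition against the vehicle cultures.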

[12] = NCI Yeast Anticancer Drug Screen. Data for the wt2 strain (AID 169);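 also: 0% = growth of vehicle-treated yeast cultures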; conditions: S. cerevisiae wt2 strain growth inhibition, hits give high values
How it was run: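 The panel's yeast strains carry defined changes in DNA repair or cell cycle genes. Each strain is grown with compound, and growth loss is scored relative to vehicle.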

[13] = NCI Yeast Anticancer Drug Screen. Data for the sgs1 strain (AID 173);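 also: 0% = growth of vehicle-only control cultures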; conditions: S. cerevisiae sgs1 mutant, hits give high values
How it was run: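 Vehicle-treated cultures served as reference for growth inhibition of a yeast strain altered in DNA damage repair or cell cycle control after compound exposure.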

[14] = NCI Yeast Anticancer Drug Screen. Data for the mlh1 rad18 strain (AID 175); conditions: S. cerevisiae mlh1 rad18 strain growth inhibition, hits give high values
How it was run: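 Inhibition values reflect reduced growth of mutant yeast versus vehicle-treated controls following compound exposure; the mutations affect DNA damage repair.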

[15] = NCI Yeast Anticancer Drug Screen. Data for the mlh1 strain (AID 171);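 also: 0% = growth of vehicle-treated control cultures of the same strain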; conditions: S. cerevisiae mlh1 strain growth inhibition, hits give high values
How it was run: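 Inhibition values reflect reduced yeast growth in the presence of compound, referenced to vehicle controls, using a strain chosen for its alteration in DNA repair or cell cycle control.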

[16] = NCI Yeast Anticancer Drug Screen. Data for the rad18 strain (AID 177); conditions: S. cerevisiae rad18 mutant growth inhibition, hits give high values
How it was run: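 Steps: expose repair-mutant yeast to compound; measure growth; express as inhibition relative to vehicle control.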

[17] = at 5.0 µM (retest, dose inferred, filed as 0.5)
[18] = at 50.0 µM (retest, dose inferred, filed as 5.0)

Measured: growth inhibition

CCc1c[n+]([O-])c(C)cc1[N+](=O)[O-]
active: [1]; at 100.0 µM 90% | [3]; at 100.0 µM 85% | [5]; [18] 94% | [5]; at 50.0 µM 73.7% | [5]; at 100.0 µM 87% | [6]; [18] 77% | [6]; at 100.0 µM 92% | [7]; at 33.0 µM 94% | [7]; at 100.0 µM 98% | [8]; [18] 95% | [8]; at 50.0 µM 87.5% | [10]; [18] 94% | [10]; at 50.0 µM 88.2% | [13]; at 33.0 µM 85% | [13]; at 100.0 µM 93% | [14]; [18] 96%
inactive: [1]; at 1.2 µM 2% | [1]; at 3.7 µM 7% | [1]; at 11.0 µM 21% | [1]; at 33.0 µM 57% | [2]; at 1.2 µM 0% | [2]; at 3.7 µM -1% | [2]; at 11.0 µM 0% | [2]; at 33.0 µM -1% | [2]; at 100.0 µM 13% | [3]; at 1.2 µM -1% | [3]; at 3.7 µM 6% | [3]; at 11.0 µM 25% | [3]; at 33.0 µM 55% | [4]; at 1.2 µM -2% | [4]; at 3.7 µM -2% | [4]; at 11.0 µM -2% | [4]; at 33.0 µM 17% | [4]; at 100.0 µM 22% | [5]; at 1.2 µM 1% | [5]; at 3.7 µM 6% | [5]; [17] 17% | [5]; at 11.0 µM 18% | [5]; at 33.0 µM 53% | [6]; at 1.2 µM -2% | [6]; at 3.7 µM 1% | [6]; [17] -6% | [6]; at 11.0 µM 2% | [6]; at 33.0 µM 27% | [6]; at 50.0 µM 14.9% | [7]; at 1.2 µM 5% | [7]; at 3.7 µM 12% | [7]; at 11.0 µM 48% | [8]; [17] 45% | [9]; at 1.2 µM -2% | [9]; at 3.7 µM -4% | [9]; at 11.0 µM -5% | [9]; at 33.0 µM -14% | [9]; at 100.0 µM -2% | [10]; [17] 21% | [11]; at 1.2 µM -4% | [11]; at 3.7 µM -8% | [11]; [17] 8% | [11]; at 11.0 µM -14% | [11]; at 33.0 µM -20% | [11]; [18] 52% | [11]; at 50.0 µM -29.3% | [11]; at 100.0 µM -2% | [12]; at 1.2 µM 0% | [12]; at 3.7 µM 0% | [12]; at 11.0 µM 2% | [12]; at 33.0 µM 5% | [12]; at 100.0 µM 21% | [13]; at 1.2 µM 10% | [13]; at 3.7 µM 31% | [13]; at 11.0 µM 63% | [14]; [17] 58% | [14]; at 50.0 µM 65.9%

COc1ccc(C(NCCNC(c2ccc(OC)c(OC)c2)c2cc3c(cc2O)OCO3)c2cc3c(cc2O)OCO3)cc1OC (stereo unspecified)
inactive: [1]; at 1.2 µM -1% | [1]; at 3.7 µM -6% | [1]; at 11.0 µM 7% | [2]; at 1.2 µM 4% | [2]; at 3.7 µM -2% | [2]; at 11.0 µM 2% | [2]; at 33.0 µM 29% | [3]; at 1.2 µM -6% | [3]; at 3.7 µM -11% | [3]; at 11.0 µM 10% | [4]; at 1.2 µM 2% | [4]; at 3.7 µM 4% | [4]; at 11.0 µM 3% | [4]; at 33.0 µM 3% | [5]; at 1.2 µM 4% | [5]; at 3.7 µM -10% | [5]; [17] -12% | [5]; at 11.0 µM 19% | [5]; [18] 7% | [5]; at 50.0 µM 38.2% | [6]; at 1.2 µM -1% | [6]; at 3.7 µM 1% | [6]; [17] -11% | [6]; at 11.0 µM 9% | [6]; at 50.0 µM 27.9% | [7]; at 1.2 µM 1% | [7]; at 3.7 µM 5% | [7]; at 11.0 µM 27% | [8]; [17] 4% | [8]; [18] 48% | [9]; at 1.2 µM -6% | [9]; at 3.7 µM 1% | [9]; at 11.0 µM 7% | [9]; at 33.0 µM 18% | [10]; [17] -29% | [10]; [18] 23% | [10]; at 50.0 µM 41.2% | [11]; at 1.2 µM -1% | [11]; at 3.7 µM -6% | [11]; [17] -21% | [11]; at 11.0 µM 0% | [11]; at 33.0 µM 15% | [11]; [18] 28% | [11]; at 50.0 µM 54.8% | [15]; at 1.2 µM 2% | [15]; at 3.7 µM 1% | [15]; at 11.0 µM 12% | [13]; at 1.2 µM 2% | [13]; at 3.7 µM 0% | [13]; at 11.0 µM 4% | [13]; at 33.0 µM 63% | [14]; [17] -29% | [14]; [18] 34% | [14]; at 50.0 µM 46.6% | [16]; at 1.2 µM -4% | [16]; at 3.7 µM -4% | [16]; at 11.0 µM 8%
active: [1]; at 33.0 µM 89% | [1]; at 100.0 µM 99% | [2]; at 100.0 µM 99% | [3]; at 33.0 µM 87% | [3]; at 100.0 µM 97% | [4]; at 100.0 µM 99% | [5]; at 33.0 µM 74% | [5]; at 100.0 µM 99% | [6]; at 33.0 µM 78% | [6]; [18] 95% | [6]; at 100.0 µM 99% | [7]; at 33.0 µM 92% | [7]; at 100.0 µM 99% | [8]; at 50.0 µM 72.2% | [9]; at 100.0 µM 98% | [11]; at 100.0 µM 98% | [15]; at 33.0 µM 84% | [15]; at 100.0 µM 99% | [13]; at 100.0 µM 99% | [16]; at 33.0 µM 75% | [16]; at 100.0 µM 98%
